Consider 61 molecules from ChEMBL document CHEMBL3988442, “University of Dundee, Small-Polar-MMV Screening Library” (2021).

Among all 66,000 compounds or so, about 960 (1.5%) showed an effect of 50% or more. Shown is part of a subset that was picked to be rich in strong results.

For this assay, the system named is Trypanosoma brucei. Kind of assay: Trypanosoma brucei 72 hour study. In kind it is functional, organism-based. Also noted: scale not given: in the data most compounds retested in dose-response had high values.

With `CC(C)=CCN1C(=O)[C@H]2CC[C@@H]1CN(c1ncccc1C(N)=O)C2`, where the note is “30 µM, 30.03 µM”, the “Percent Effect” value is reported as 2.727%.
Turning to `CC1c2ncc(CNC(=O)C3CC3)n2CCN1Cc1nccs1.O=C(O)C(F)(F)F` (stereo unspecified), the “Percent Effect” value (30.3 µM, […]) is given as -11.04%.
In the case of `CN1CC(Nc2nc3c(cnn3C(C)(C)C)c(=O)[nH]2)CCC1=O` (stereo unspecified), for the setting “30 µM, 30.03 µM”, the “Percent Effect” value is on record as -21.89%.
The same measure, in the same setting: to `CC(C)(C)n1ncc2c(=O)[nH]c(NC3CC=CC3)nc21` belongs 100.8%; to `CC(C)(C)n1ncc2c(=O)[nH]c(N3CC(O)C3)nc21`, 18.67%.
`Cc1ncc(CN2CCC(N(C)Cc3noc(C4CC4)n3)C2)s1` (stereo unspecified): under “10 µM”, the “Percent Effect” value is -20.3%.
On to `CC(Cn1cccn1)NC(=O)NCc1cccnc1` (stereo unspecified), for which the “Percent Effect” value (10 µM) was -30.88%.
Turning to `O=C(O)C(c1ccc2c(c1)OCCO2)N1CCC(N2CCSCC2)CC1` (stereo unspecified), the “Percent Effect” value (30 µM, 30.03 µM) is given as -29.57%.
In the case of `CN(Cc1nc(N)c2ccccc2n1)CC1CCCN1c1cccnn1` (stereo unspecified), the “Percent Effect” value (30 µM, 30.03 µM) amounted to 4.932%.
Take `Cc1nc(CN(C)CC2CCCN2c2cccnn2)nc2ccccc12` (stereo unspecified): the “Percent Effect” value (30.3 µM, […]) amounted to 101.1%.
Turning to `Cc1nc2ccccc2nc1CN(C)CC1CCCN1c1cccnn1` (stereo unspecified), under “30 µM, 30.03 µM”, the “Percent Effect” value is -12.68%.
As for `Cc1nn(C)c(N(C)C)c1CNCCOc1ccc2c(c1)OCO2.Cl`, under “10 µM”, the “Percent Effect” value is recorded as -62.44%.
Turning to `CN1CCN(C(=O)C2CCN(c3cccnn3)C2)CC1` (stereo unspecified), the “Percent Effect” value (30.3 µM, […]) turned out to be 1.766%.
With `CCc1cc(CNC(=O)c2cc(NC(=O)C(C)C)ccc2Cl)[nH]n1`, where the note is “30.3 µM, […]”, the “Percent Effect” value is 61.59%.
As for `CCc1cc(CN2CCCCC2c2ccc(F)cc2)on1` (stereo unspecified), for the setting “30.3 µM, […]”, the “Percent Effect” value was -64.98%.
Regarding `Cc1ccc(C)c(NC(=O)N2C[C@H](N(C)C)C[C@H]2CO)c1`, under “30 µM, 30.03 µM”, the “Percent Effect” value is -61.25%.
Same read-out and setting: to `CC(C)c1nnc2ccc(N3CCCC(C(=O)Nc4nccs4)C3)nn12` (stereo unspecified) belongs -31.38%.
Take `CCN(Cc1ccc(C(C)=O)cc1)CC1CCOCC1`: the “Percent Effect” value (30 µM, 30.03 µM) came to 98.5%.
With `Cc1cncc(NC(=O)c2ccc(CN3CC[C@H](O)C3)cc2)c1`, under “30.3 µM, […]”, the “Percent Effect” value is on record as -21.22%.
Regarding `Cc1cccnc1NC(=O)C(C)Cn1nc(C(F)(F)F)cc1C` (stereo unspecified), the “Percent Effect” value (30 µM, 30.03 µM) was found to be 53.66%.
For the molecule `Cc1nc[nH]c1CN1CCN(C(=O)CN2CCCC2)[C@H]2CS(=O)(=O)C[C@H]21`, for the setting “30 µM, 30.03 µM”, the “Percent Effect” value worked out at 8.106%.
Still for that read-out and setting: to `CSc1ccc(-c2nc(CN3CCC(NC(C)=O)CC3)c(C)o2)cc1` belongs 23.08%.
Consider `Cc1cc(C)c(C#N)c(NCCn2cnnc2C(C)C)n1`, for which the “Percent Effect” value (30 µM, 30.03 µM) is reported as -40.75%.
`CN(C)c1cccc(C2CCCN2Cc2nnnn2C2CC2)c1` (stereo unspecified): the “Percent Effect” value (30 µM, 30.03 µM) is recorded as -5.59%.
On the same count and under the same terms, to `Cc1ccc(-c2nc(CNC(C)CCO)[nH]c2-c2ccccn2)cc1` (stereo unspecified) belongs -54.5%.
For the molecule `Cc1noc(C)c1CN1CCN(Cc2ccncc2)c2ncccc2C1.O=C(O)C(F)(F)F.O=C(O)C(F)(F)F.O=C(O)C(F)(F)F`, under “30 µM, 30.03 µM”, the “Percent Effect” value is on record as 43.91%.
The same measure, in the same setting: the figure for `CC(C)CN1CCC(NC(=O)c2ccc(F)cc2I)CC1` is 77.98%.
Still for that read-out and setting: to `CCc1[nH]c2c(CNc3nccc(N)n3)cc(F)cc2c1C` belongs 24.46%.
For `COc1cccc(-c2noc(C3CCN(Cc4cn(C)nc4C)C3)n2)c1` (stereo unspecified), the “Percent Effect” value (30 µM, 30.03 µM) stood at 63.09%.
Turning to `CN(C)C[C@@H]1CCC[C@@H]2CN(c3ncccn3)C[C@@H]21.O=C(O)C(F)(F)F`, the “Percent Effect” value (30.3 µM, […]) was -12.16%.
Same read-out and setting: to `O=C(O)C(F)(F)F.O=C(c1ccc[nH]1)N1CCn2cc(Cn3cccn3)nc2C1` belongs 63.53%.
The same measure, in the same setting: to `Cc1sc2c(C3CCCNC3)nc(Nc3cccc(F)c3)n2c1C.Cl` (stereo unspecified) belongs 100.1%.
`CC1(C)CNC(=O)c2nc(-c3n[nH]c(=O)[nH]3)[nH]c2C1`: for the setting “30 µM, 30.03 µM”, the “Percent Effect” value is recorded as -63.36%.
The same measure, in the same setting: to `CN(C)S(=O)(=O)c1ccc(-c2nc(C#N)c(NC3CC3)o2)o1` belongs -26.91%; to `Cc1cnn(CCC(=O)N2CCN(C(=O)C(C)C)[C@@H]3CS(=O)(=O)C[C@@H]32)c1`, 31%.
As for `Cc1cc(C)c2cc(CNC3CCCCC3)c3nn(C)c(=O)n3c2c1`, the “Percent Effect” value (30.3 µM, […]) came out at 100.6%.
As for `CCn1ccnc1CN1CCCC(CO)(Cc2cccc(Cl)c2)C1` (stereo unspecified), the “Percent Effect” value (30 µM, 30.03 µM) was 109.3%.
Take `COc1cc(OC)cc(C2NC(=O)CN2Cc2ccc(Br)cc2)c1` (stereo unspecified): for the setting “30 µM, 30.03 µM”, the “Percent Effect” value is recorded as -25.05%.
As to `CCC(O)CN1CCN(C(=O)c2cnn(-c3ccccc3F)c2)CC1` (stereo unspecified), the “Percent Effect” value (30 µM, 30.03 µM) is 22.96%.
The same measure, in the same setting: to `NC1(C(=O)NCC2CCCN(Cc3ccccc3F)C2)CCCC1` (stereo unspecified) belongs -11%.
`CO[C@@H]1CCN(c2nnc(C)s2)C[C@@H]1Cc1ccccc1.O=C(O)C(F)(F)F`: for the setting “30.3 µM, […]”, the “Percent Effect” value is -5.303%.
`CC(C)N1CCCC1c1cc(CO)[nH]n1.O=CO` (stereo unspecified): the “Percent Effect” value (30.3 µM, […]) is reported as -7.818%.
For the molecule `C=Cc1ccc(CN2CCCC3(CNC(=O)c4ccccc4O3)C2)cc1` (stereo unspecified), the “Percent Effect” value (30.3 µM, […]) is 79.56%.
As for `Cn1nccc1C(=O)N1CC[C@]2(C[C@H](OCc3ccccn3)CO2)C1.O=C(O)C(F)(F)F`, the “Percent Effect” value (30.3 µM, […]) is listed as -48.61%.
As for `O=C(NCCc1nnc2n1CCC2)NCC1(c2ccccc2)CC1`, the “Percent Effect” value (30.3 µM, […]) is listed as 3.515%.
The same measure, in the same setting: to `Cc1ccc2c(c1)nc1n2[C@@H](CNC(=O)c2cncnc2)COC1` belongs -3.868%; to `Cl.Fc1cccc(F)c1Cn1c(C2CCCNC2)cc2cccnc21` (stereo unspecified), 11.23%; to `COc1ccc(F)cc1-c1ccccc1CC1CNCCNC1=O.Cl` (stereo unspecified), -18.15%.
Take `N#Cc1cn(C2CC2)c(=O)n(Cc2noc(-c3cccs3)n2)c1=O`: the “Percent Effect” value (30.3 µM, […]) is reported as 18.62%.
As for `CCN1CCCc2cc(-c3cncn3C(C)CN3CCOCC3)ccc21.Cl` (stereo unspecified), the “Percent Effect” value (30.3 µM, […]) is recorded as -9.571%.
Regarding `Cc1cc(CN2CCC(CNS(=O)(=O)c3ccc(Br)s3)CC2)c(C)o1`, under “30.3 µM, […]”, the “Percent Effect” value came to 55.92%.
On the same count and under the same terms, the figure for `FC1(F)CCN(Cc2ccccn2)CC12CCN(c1cnccn1)C2.O=C(O)C(F)(F)F.O=C(O)C(F)(F)F.O=C(O)C(F)(F)F` (stereo unspecified) is -80.37%.
Consider `CC(=O)N1CCC(c2c(CN(C)C)cnc3cc(C)nn23)CC1`, for which, where the note is “30.3 µM, […]”, the “Percent Effect” value is on record as -17.17%.
Take `Cc1noc([C@@]23CCO[C@@H]2CCN(Cc2scnc2C)C3)n1.O=C(O)C(F)(F)F`: the “Percent Effect” value (30.3 µM, […]) is recorded as 7.313%.
Turning to `O=c1c(CN2CCCCCC2)coc(O)c1CN1CCCCCC1`, the “Percent Effect” value (30 µM, 30.03 µM) is reported as 14.22%.
On to `Cc1nc(NCc2cccnc2)cc(C2COCCN2)n1` (stereo unspecified), for which the “Percent Effect” value (30.3 µM, […]) is reported as -2.285%.
Still for that read-out and setting: the figure for `O=C(CO)N1CCC(CCc2ccnc(Nc3cnccn3)c2)CC1` is 12.44%; for `CC(C)CC(=O)N1CC(=O)c2sc(Nc3ccc(F)cc3)nc2C1` it is -26.14%.
As for `Cc1ccc(N2CCC3(CN(Cc4ccncc4)CCC3(F)F)C2)nn1.O=C(O)C(F)(F)F.O=C(O)C(F)(F)F` (stereo unspecified), the “Percent Effect” value (30.3 µM, […]) is -39.6%.
Take `NC(=O)NC(=O)CCN(Cc1ccccc1)CC1CCOCC1`: the “Percent Effect” value (30 µM, 30.03 µM) is given as -38.3%.
Same read-out and setting: to `Cn1c(CCN2CCN(CCc3ccccc3)CC2)nc2ccccc21` belongs -13.15%.
